Assay results taken from PubChem BioAssay (Tox21).
Where “and” joins values, the source holds several entries; their conditions need not be identical. Identical values can stand only once. Results filed as inconclusive are left out. More than one record can exist for a structure, and the calls need not agree. Calls of active or inactive are those of the source. Calls follow the shape of the dose curve; as a rule, active = well fitted activation curve with a large enough effect in the repeat runs; inconclusive = weak or mixed curves; inactive = flat fitted curve, though single readings scatter.

Experiment: A CellTox Green Cytotoxicity Assay to monitor cytotoxicity in HEK293 cells - 8 hour (AID 1224884); also: nearly all actives have a fitted effect of over 35% in size
Settings: CellTox Green fluorescence; series mostly up to 76.8 µM; cytotoxicity increase: at the top concentration
In short: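 Cells (HEK293, 600/well) and dye reagent are dispensed together. After 5 h at 37 C, 23 nL compound is pinned in. Plates stay at 37 C for 40 h with fluorescence read at 0h, 8h, 16h, 24h, 32h and 40h.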
% is scaled to controls: 0 for no effect and ±100 for the full control effect; potency is read from the fitted curve at half-maximal effect.

| SMILES | Potency | cytotoxicity increase |
| --- | --- | --- |
| CCN(CC)c1ccc2c(C)cc(=O)oc2c1 | inactive |  |
| CCCN[C@H]1CCc2nc(N)sc2C1 | inactive |  |
| CC(C)(C)c1ccccc1 |  | -4.72% (inactive) |
| NC12CC3CC(CC(C3)C1)C2 |  | -13.3% [at 35.3 µM] (inactive) |
| NC(N)=NC(=O)Cc1c(Cl)cccc1Cl |  | -1.03% [at 35.3 µM] (inactive) |
| CC(C)(C)NC(=O)[C@@H]1CN(Cc2cccnc2)CCN1C[C@@H](O)C[C@@H](Cc1ccccc1)C(=O)N[C@H]1c2ccccc2C[C@H]1O | inactive |  |
| CCCCCCCCCCCCCC[P+](CCCC)(CCCC)CCCC | 17.3 µM (active) and 21.9 µM (active) |  |
| CCCNC(C)C(=O)Nc1ccccc1C (configuration not stated) |  | -12.2% [at 35.3 µM] (inactive) |
| CCOc1ccccc1C(N)=O |  | 15.2% (inactive) |
| CC(=O)CC(C)=O |  | -0.355% (inactive) |
| O=c1n(CC2CO2)c(=O)n(CC2CO2)c(=O)n1CC1CO1 (configuration not stated) | inactive |  |
| NNCCc1ccccc1 | inactive |  |
| CC1COC(=O)O1 (configuration not stated) | inactive |  |
| CC1=CC(=O)c2ccccc2C1=O | 21.9 µM (active) and 23.9 µM (active) |  |
| O=Nc1ccc(Nc2ccccc2)cc1 | inactive |  |
| Oc1ccc(Cl)cc1Cc1cc(Cl)ccc1O | inactive |  |
| CCCCOCCOC(=O)c1ccccc1C(=O)OCCOCCCC |  | -18.3% (inactive) |
| CCn1cc(C(=O)O)c(=O)c2cc(F)c(N3CCNC(C)C3)c(F)c21 (configuration not stated) |  | -3.93% [at 35.3 µM] (inactive) |
| O=C(O)CP(=O)(O)O |  | 0.218% [at 35.3 µM] (inactive) |

| SMILES | Potency | cytotoxicity increase |
| --- | --- | --- |
| CCN(CC)C(=O)Nc1ccc(OCC(O)CNC(C)(C)C)c(C(C)=O)c1 (configuration not stated) |  | -5.57% [at 35.3 µM] (inactive) |
| CCOc1ccc2c(c1)C(C)=CC(C)(C)N2 | inactive |  |
| COc1ccc(Cc2cnc(N)nc2N)cc1OC |  | -4.08% [at 35.3 µM] (inactive) |
| Cc1occc(=O)c1OC(=O)C(C)C |  | 1.52% (inactive) |
| CC(=O)C1=C(C)[C@@H]2C[C@@]3(C1)[C@H](C)CC[C@H]3C2(C)C | inactive |  |
| O=C(O)c1cccc(C(=O)O)c1 | inactive |  |
| c1ccc2cc3c(ccc4ccccc43)cc2c1 | inactive |  |
| CC[C@@H](N)CO |  | -12.3% (inactive) |
| Cc1scc2c1N(C(=O)CN1CCN(C)CC1)c1ccccc1NC2=O |  | 0.666% [at 35.3 µM] (inactive) |
| CC(N)=O |  | 3.21% [at 200 µM] (inactive) |
| O=C1OC2(c3ccc(O)cc3Oc3cc(O)ccc32)c2ccccc21 | 692 nM (active) and 848 nM (active) |  |
| c1ccc2n[nH]nc2c1 | 9.5 µM (active) and inactive |  |
| Oc1c(Cl)cc(Cl)c(Cl)c1Cc1c(O)c(Cl)cc(Cl)c1Cl | inactive |  |
| c1ccc2c(c1)CCCC2C1=NCCN1 (configuration not stated) |  | 5.07% [at 35.3 µM] (inactive) |
| CN1C(=O)c2ccc([N+](=O)[O-])cc2C1=O |  | -7.45% (inactive) |
| Cc1cc(Cc2cc(C)cc(C(C)(C)C)c2O)c(O)c(C(C)(C)C)c1 | 49.2 µM (active) and inactive |  |
| CCN(CC)CCOc1ccc(/C(=C(\Cl)c2ccccc2)c2ccccc2)cc1 | 39.7 µM (active) and inactive |  |
| NCCO | inactive |  |
